Screens (PubChem)
In the library only some 6.6% were active in any assay of this set; here they are far more common.
Anthrax LF inh2: blocks Bacillus anthracis lethal factor protease | P15917 | multiplex microsphere protease cleavage assay, LF | inhibition, % at 10 µM | actives 0.12% (n = 360,000); further: plate controls were buffer without enzyme for full effect and enzyme alone for no effect
Target sequence (P15917 whole entry, looked up): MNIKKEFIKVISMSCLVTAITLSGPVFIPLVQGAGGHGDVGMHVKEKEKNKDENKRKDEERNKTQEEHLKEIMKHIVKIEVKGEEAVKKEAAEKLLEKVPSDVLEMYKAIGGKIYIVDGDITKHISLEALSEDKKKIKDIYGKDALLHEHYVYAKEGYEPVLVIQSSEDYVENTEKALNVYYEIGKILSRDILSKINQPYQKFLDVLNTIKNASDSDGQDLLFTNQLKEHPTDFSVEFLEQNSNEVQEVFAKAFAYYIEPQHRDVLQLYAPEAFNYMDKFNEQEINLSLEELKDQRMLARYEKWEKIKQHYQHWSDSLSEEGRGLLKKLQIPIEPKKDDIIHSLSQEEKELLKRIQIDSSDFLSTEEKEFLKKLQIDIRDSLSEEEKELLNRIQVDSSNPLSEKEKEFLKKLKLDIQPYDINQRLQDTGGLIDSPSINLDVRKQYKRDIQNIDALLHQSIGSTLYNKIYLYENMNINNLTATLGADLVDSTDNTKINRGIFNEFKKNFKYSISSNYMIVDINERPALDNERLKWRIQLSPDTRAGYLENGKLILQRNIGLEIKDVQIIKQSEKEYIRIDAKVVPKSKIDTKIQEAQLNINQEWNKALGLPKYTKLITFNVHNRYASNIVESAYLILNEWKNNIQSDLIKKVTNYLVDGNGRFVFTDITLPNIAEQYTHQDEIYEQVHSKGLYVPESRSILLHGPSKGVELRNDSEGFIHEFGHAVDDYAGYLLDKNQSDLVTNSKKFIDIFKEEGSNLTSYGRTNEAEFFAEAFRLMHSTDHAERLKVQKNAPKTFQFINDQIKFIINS
BoNT-F LC inh: BoNT F light chain protease inhibition | actives 0.22% (n = 360,000) | Multiplex microsphere protease cleavage assay, flow cytometry | inhibition, % at 10 µM; in the data active means inhibition above about 35%, passing the limit was not always enough; inconclusive means no clear call, values can overlap the other calls; further: plate controls were buffer without enzyme for full effect and enzyme alone for no effect
Autofluor counter: flagged as autofluorescent in microsphere protease counterscreen; fluorescence intensity (test concentration not listed); compound autofluorescence counterscreen, microsphere flow cytometry; active compounds read high; actives 3.1% (n = 360,000); in the data active means fluorescence intensity above about 16000; inconclusive means no clear call, values can overlap the other calls
BoNT A protease: inhibitors of Botulinum neurotoxin A light chain protease. AID 588499. inhibition, % at 10 µM. multiplex microsphere protease substrate cleavage, flow cytometry. actives 0.17% (n = 360,000); further: plate controls were buffer without enzyme for full effect and enzyme alone for no effect
Mtb FBA inh: Mtb fructose-bisphosphate aldolase inhibition; purified M. tuberculosis FBA, fluorescence read-out; inhibition, % at 1 µM; actives 2.3% (n = 360,000); AID 588726; in the data active means inhibition above about 27%;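 further: 0% = vehicle and 100% = reference inhibitor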
GDH-TPI counter: counter-screen for M. tuberculosis FBA inhibitors: GDH-TPI coupled enzymes; GDH-TPI coupled enzyme counterscreen, NADH absorbance; inhibition, % at 4.8 µM; actives 1.2% (n = 360,000); AID 588335; in the data active means inhibition above about 30%;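 further: 0% = DMSO wells and 100% = wells lacking the enzyme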
* = called active by the depositor; ? = inconclusive; . = no result given; + = active, no number. Unless noted, no stated cut-off is given here; in the data, active means inhibition above about 30%; inconclusive means no clear call, values can overlap the other calls; inactive means below that.

SMILES | Anthrax LF inh2 | BoNT-F LC inh | Autofluor counter | BoNT A protease | Mtb FBA inh | GDH-TPI counter
COc1cc(/C=N/NC(=O)c2ccc(Cl)c(S(N)(=O)=O)c2)ccc1OCC(N)=O | -10.9 | 2.8 | 3693 | 0.7 | 4.0 | 43.0*
O=C(Nc1ccc2c(c1)OCO2)c1cc2nc(C3CC3)cc(C(F)(F)F)n2n1 | -2.1 | -11.0 | 9919 | 0.2 | 0.1 | -5.5
NC(=O)C1CCN(C(=O)c2cnn(-c3ccccc3)c2NC(=O)c2ccco2)CC1 | -3.4 | -20.5 | 5635 | -0.1 | 2.3 | 12.4
CCCC(C)n1[nH]c(=O)c2c1NC(=O)CSC2c1ccccc1 (stereo not drawn) | -3.5 | 5.1 | 4576 | -0.3 | 1.3 | -1.4
Cc1[nH]c2ccccc2c1C(=O)C(=O)NCc1nnnn1-c1ccc(F)c(F)c1 | 1.4 | -4.3 | 3422 | -0.2 | -4.3 | 8.2
COc1ccc(C(O)P(=O)(Oc2ccccc2)Oc2ccccc2)cc1 (stereo not drawn) | 8.3 | 5.0 | 3061 | 10.1 | 1.0 | 3.9
O=C(N/N=C/c1ccc([N+](=O)[O-])cc1)c1cc(C2CC2)[nH]n1 | -3.9 | 4.5 | 6131 | 0.2 | -0.9 | 34.9*
CCOC(=O)C1=CCN(S(=O)(=O)c2ccccc2Cl)C1c1cccc(Br)c1 (stereo not drawn) | -1.7 | 0.9 | 6370 | -0.5 | -1.6 | .
CC(=O)c1ccc(OCCCC(=O)NC2=NCCS2)cc1 | -2.9 | -7.4 | 23568* | ? | -3.1 | -1.2
CCOc1cc(/C=N/NC(=O)c2cccnc2)ccc1OCc1ccc(C(=O)OC)o1 | 0.7 | 5.0 | 4463 | -0.9 | -2.4 | 9.8
O=C(CSc1nnnn1-c1ccccc1)c1ccc(O)cc1O | -6.4 | -3.1 | 4424 | 0.4 | -7.7 | 42.0*
C=CCn1c(O)c(/C=C2\C=NN=C2c2ccccc2)sc1=S | -8.2 | -3.6 | 5764 | -0.2 | -3.8 | 15.3
Cc1ccc(NC(=O)CCC(=O)OCC(F)(F)C(F)F)cc1 | -2.4 | 1.5 | 21194* | ? | -0.2 | 5.8
COc1cc(CN2CCN(c3cccc(C)c3C)CC2)cc(Br)c1O | -5.2 | -9.2 | 23780* | ? | 3.3 | 15.5
O=C(O)c1ccsc1Cc1cccs1 | -2.7 | 1.4 | 2992 | -0.2 | 8.0 | 6.2
COC(=O)c1ccc(NC(=O)c2cc[n+]([O-])cc2)cc1 | -10.4 | -11.5 | 3947 | -1.4 | -2.4 | 5.4
CCc1nnc(NC(=O)Nc2ccccc2OC)s1 | -7.1 | 1.0 | 22103* | ? | 0.0 | 2.4
O=C(CNC(=O)c1cccs1)N=Nc1c(O)[nH]c2ccc([N+](=O)[O-])cc12 | 3.9 | 4.6 | 5886 | -1.0 | -2.2 | 34.5*
CCOc1ccc(NCC(=O)Nc2ccc(Cl)cc2C)cc1 | -10.6 | -21.0 | 19405* | 0.6 | -1.4 | -9.6
Cc1cccc(OCCCC(=O)NCc2ccco2)c1 | 1.3 | -1.4 | 17050* | ? | 2.2 | 8.7
CCN(C(=O)c1cnc2scc(C)n2c1=O)c1ccccc1C | -0.1 | 0.2 | 4350 | 0.3 | 3.1 | 30.8*
CC(=O)Nc1ccnc(-c2cccnc2)n1 | -1.4 | 3.3 | 9610 | -0.1 | 0.7 | 2.4
CC(NC(=O)c1ccc(Cl)s1)C1CCCO1 (stereo not drawn) | 0.9 | -4.4 | 24646* | -2.4 | 2.1 | 0.6
O=C(Nc1ccc(Cl)cc1)C1C2C=CC3(O2)C1C(=O)N(CCN1CCCCC1)C3C(=O)NC1CCCCC1 (stereo not drawn) | 10.0 | 2.7 | 4628 | 2.5 | -5.0 | 6.0
CCOC(=O)c1nc(Nc2ccc(C(=O)O)cc2)c2ccccc2n1 | -0.7 | 3.2 | 4833 | -1.6 | -3.7 | 31.3*
SMILES | Anthrax LF inh2 | BoNT-F LC inh | Autofluor counter | BoNT A protease | Mtb FBA inh | GDH-TPI counter
CC(C)CN1CCN(Cc2c[nH]c3ccccc23)CC1CCO (stereo not drawn) | 4.6 | ? | 4534 | -0.7 | -0.1 | -2.3
CCN(CC)c1ccc(/C=N/N2C(=O)c3ccccc3C2=O)cc1 | -1.2 | -4.6 | 2437 | 0.0 | 1.8 | 23.9
COC(=O)Cc1cc(=O)[nH]c(Nc2nc3ccccc3o2)n1 | -2.9 | -3.8 | 2423 | -0.3 | 9.4 | 36.9*
Cc1oc(-c2ccccc2F)nc1CN1CCC(C(=O)NCc2cccs2)CC1 | -1.8 | 0.1 | 21985* | 0.8 | -0.2 | -6.4
Cc1cc(C)n(C(=O)CSc2nc3ccccc3o2)n1 | 1.7 | -4.9 | 20678* | -2.7 | 4.9 | -4.6
Cc1cc(NS(=O)(=O)c2ccc(NC(=O)Nc3ccc4c(c3)OCO4)cc2)no1 | -0.2 | -2.2 | 16204* | ? | 0.2 | 7.4
CCOc1cc(C)c(S(=O)(=O)Nc2ccc3cn[nH]c3c2)cc1C | -4.3 | -4.6 | 9682 | -0.4 | -4.1 | 7.4
Cc1cc(C)n(-c2nc(SCC(=O)O)c3c4c(sc3n2)COC(C)(C)C4)n1 | -1.7 | -9.7 | 4304 | 0.3 | 2.2 | 8.8
OCC[C@H]1C[C@@H](O)[C@H](O)[C@]2(Cc3ccccc3CCO2)O1 | 3.7 | 4.5 | 3505 | 0.1 | 0.5 | -6.2
O=C(Cn1nc(-c2ccc(Cl)cc2)ccc1=O)NCC1COCCO1 (stereo not drawn) | 0.2 | -9.4 | 5327 | -0.7 | 1.6 | -4.7
CCOC(=O)c1ccc2nc(NC(=O)c3ccco3)sc2c1 | -3.1 | -0.3 | 3165 | -0.4 | 21.9 | 36.5*
CCCOc1ccccc1NC(=O)CC1Nc2ccccc2NC1=O (stereo not drawn) | -1.7 | -8.3 | 21938* | -5.4 | 1.0 | 3.7
COc1ccc(Cl)cc1N(C(=O)Nc1cccc(Cl)c1)C1=NCC(C)S1 (stereo not drawn) | -1.3 | -10.9 | 2257 | -0.4 | 5.1 | -0.7
NC(N)=Nc1nc2ccc(Cl)cc2c(=O)[nH]1 | 0.6 | -9.7 | 3452 | -0.7 | 18.1 | 0.0
O=C(Nc1ccc(-c2nc3cccnc3s2)cc1)C1CCCO1 (stereo not drawn) | -2.7 | -10.8 | 6105 | -0.6 | + | 33.2*
COc1cccc(OC)c1/C=C/C(=O)NC1CCCCC1 | -0.3 | ? | 4271 | -8.7 | 3.0 | -0.5
COc1cc(/C=N/Nc2ccc(S(N)(=O)=O)cc2[N+](=O)[O-])cc(OC)c1O | -7.2 | 0.3 | 4362 | -1.5 | -22.9 | 41.5*
O=C(CNc1ccc2c(c1)OCO2)N/N=C\c1cn(Cc2ccccc2)c2ccccc12 | -3.9 | -11.1 | 10512 | -1.9 | 0.7 | 30.9*
Cc1cc2cc(CNC(=S)Nc3ccc(OC(F)F)cc3)ccc2n1C | -110.8 | -125.8 | 1428 | 66.1* | 3.9 | 16.9
COc1ccc(CC(=O)NCCN2CCOCC2)cc1 | 3.9 | 7.4 | 2882 | 0.2 | 26.1 | 8.1
Cc1cc2nc(-c3ccccc3O)[nH]c2cc1C | -3.3 | -9.3 | 4175 | -0.2 | 157.1* | 15.3
Cc1c(NCc2nc3ccccc3[nH]2)c(=O)n(-c2ccccc2)n1C | -1.6 | -10.9 | 11112 | 0.3 | -1.9 | 40.0*
CCN1/C(=C/C=C/c2oc3ccc(-c4ccccc4)cc3[n+]2CC)Oc2ccc(-c3ccccc3)cc21 | -100.5 | -149.4 | 70271* | 43.1* | -18.7 | 12.2
CCOC(=O)C1(C)NC(c2ccco2)C2C(=O)N(CC)C(=O)C21 (stereo not drawn) | -5.2 | 0.8 | 4398 | -0.3 | -3.0 | -5.8
